Bioassay records (PubChem BioAssay)
Measles CPE: compounds protecting cells from measles virus cytopathic effect, primary screen, measles RdRp inhibitor project, single point, MLSMR library, absorbance | protection (pct of control), % at 4 µM | Measles virus-infected cells, CPE protection | 140,000 tested, 1.5% active | AID 841, 2007; in the data active = protection mostly above about 24%, no sharp cut-off; inactive = mostly below about 26%
CYP2C19 inh: blockers of cytochrome P450 2C19 activity – biochemical, luminescence, ADME assay, primary screen; CYP2C19 Supersomes, luciferin-H EGE luminescence, 30 min; inhibition, % at 5 µM; 96,000 tested, 21% active;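 active = CYP2C19 inhibition above a set limit at 5 µM in the primary screen, cut at about 50% in these data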;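 also: plate controls were negative control wells for no effect and 2.5 mM tranylcypromine positive control for full effect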
CYP2C9 inh: blockers of cytochrome P450 2C9 activity – biochemical, luminescence, ADME assay, primary screen. 96,000 tested, 20% active. inhibition, % at 5 µM. AID 777, 2007. P11712. CYP2C9 Supersomes, luciferin-H conversion;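 active = blocking of liver enzyme CYP2C9 beyond about 50% at 5 µM, limit read from the data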
Target sequence (P11712 whole entry, looked up): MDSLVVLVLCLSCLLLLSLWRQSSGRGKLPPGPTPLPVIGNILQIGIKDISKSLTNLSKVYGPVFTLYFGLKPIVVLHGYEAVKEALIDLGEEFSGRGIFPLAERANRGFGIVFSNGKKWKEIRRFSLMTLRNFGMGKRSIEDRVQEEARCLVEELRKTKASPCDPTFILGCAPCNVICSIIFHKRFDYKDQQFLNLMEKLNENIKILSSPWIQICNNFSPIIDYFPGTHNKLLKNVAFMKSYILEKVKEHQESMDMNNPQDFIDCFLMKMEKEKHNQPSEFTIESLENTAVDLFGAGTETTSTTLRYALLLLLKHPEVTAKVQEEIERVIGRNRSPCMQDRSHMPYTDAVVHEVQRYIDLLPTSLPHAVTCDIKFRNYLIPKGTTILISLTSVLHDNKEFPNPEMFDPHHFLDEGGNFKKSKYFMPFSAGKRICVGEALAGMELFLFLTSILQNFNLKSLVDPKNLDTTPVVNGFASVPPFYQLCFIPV
CYP2C9 activ: human CYP2C9 activators, primary screen, biochemical, luminescence | Cytochrome P450 2C9 (Homo sapiens), P11712 | recombinant CYP2C9, luciferin-H conversion; stronger effect = higher value; factor 1 = untreated enzyme, 0 = blocked | activation factor at 5 µM | 96,000 tested, 1.4% active | AID 1024, 2008;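 active = activation factor of 2 or more for CYP2C9 at a 5 µM dose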;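 also: 0 = sulfaphenazole-blocked wells and 1 = vehicle-only wells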
CYP2C19 activ: human CYP2C19 activators, primary screen, biochemical, luminescence; Cytochrome P450 2C19 (Homo sapiens), P33261; recombinant CYP2C19, luciferin-H EGE luminescence; stronger effect = higher value; 0 = fully inhibited enzyme, 1 = untreated enzyme; activation factor at 5 µM; 96,000 tested, under 10 active;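 active = activation factor of at least 2 at 5 µM in the primary screen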;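 also: 0 = wells with 2.5 mM tranylcypromine and 1 = vehicle-only wells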
Numbers without * were called inactive; . = not tested or not shown. Shown are actives, neighbours in structure and some others; about 22% of the full set was active somewhere.

SMILES	Measles CPE	CYP2C19 inh	CYP2C9 inh	CYP2C9 activ	CYP2C19 activ
CCOc1ccc(C(=O)Nc2ccccc2N2CCCC2)cc1	3	10	-9	1.1	0.9
CCOC(=O)Cn1c(=O)oc2cc(S(=O)(=O)N3CCc4ccccc43)ccc21	30	67*	74*	0.3	0.3
COc1ccccc1CNC(=O)C1CC(c2cccc([N+](=O)[O-])c2)=NO1 (stereo not drawn)	8	30	-150	2.5*	0.7
Cc1ccc(C(=O)/C=C2\NCC(C)NC2=O)cc1 (stereo not drawn)	22	6	7	0.9	0.9
CCCS(=O)(=O)N1CCCC(C(=O)NCCCN2CCN(c3ccc(F)cc3)CC2)C1 (stereo not drawn)	8	7	-169	2.7*	0.9
COc1ccc(S(=O)(=O)N(C)CC(=O)Nc2ccc3c(c2)OCO3)cc1	5	61*	54*	0.5	0.4
CO/N=C(\CS(=O)(=O)Cc1ccc(OC)cc1)c1ccc(Cl)cc1	10	37	7	0.9	0.6
COc1ccc(CCNC(=S)Nc2cccc(C)c2)cc1	6	65*	33	0.7	0.4
CC(=O)NC1(c2nnnn2CCOC(=O)Nc2ccc(Cl)cc2)CCCCC1	8	95*	71*	0.3	0.1
O=S(=O)(N1CCOCC1)N1CCN(c2ccc(F)cc2)CC1	28	12	-19	1.2	0.9
CCCOP(=O)(c1ccccc1)c1ccccc1	18	.	.	.	.
COc1ccc(OC)c(-c2csc3nnc(SCC(=O)Nc4ccc(NC(C)=O)cc4)n23)c1	16	24	53*	0.5	0.8
COC(=O)C1=C(C)NC(=O)NC1c1cn(-c2ccccc2)nc1-c1cccs1 (stereo not drawn)	3	20	17	0.8	0.8
O=C1OC(c2ccc(Cl)cc2)/C(=C(/O)c2ccccc2)C1=O (stereo not drawn)	12	-7	53*	0.5	1.1
O=C(O)c1c(Cl)c(Cl)c(Cl)c(Cl)c1C(=O)N1CCOCC1	11	8	19	0.8	0.9
Cc1ccc(S(=O)(=O)C/N=C(/NC(=S)N(c2ccccc2)c2ccccc2)c2ccccc2)cc1	24	28	69*	0.3	0.7
COc1ccccc1N1CCN(C(=O)c2oc3cc(C)c(C)cc3c2C)CC1	5	44	74*	0.3	0.6
O=C(OCC(=O)N1CCCCCC1)c1n[nH]c(=O)c2ccccc12	17	17	-1	1	0.8
O=C(CCN1CCN(CC(=O)Nc2ccccc2F)CC1)Nc1ccccc1F	5	74*	43	0.6	0.3
CCCn1c(C2CC(=O)N(c3cc(OC)ccc3OC)C2)nc2ccccc21 (stereo not drawn)	7	23	35	0.6	0.8
O=C(CCc1nc(-c2ccccc2F)no1)NC1CCCCCC1	16	27	28	0.7	0.7
COc1c(Cl)cnn(-c2ccccc2)c1=O	10	.	.	.	.
Cc1nn(Cc2ccc(Cl)cc2)c2sc(C(=O)OCC(N)=O)cc12	24	13	76*	0.2	0.9
CC(C)Cn1c(O)c(/C=C2\C=NN=C2c2ccccc2)sc1=S	5	.	.	.	.
COc1cc(-c2nnn(CC(=O)NC3CCS(=O)(=O)C3)n2)ccc1OCc1ccccc1 (stereo not drawn)	.	52*	69*	0.3	0.5
SMILES	Measles CPE	CYP2C19 inh	CYP2C9 inh	CYP2C9 activ	CYP2C19 activ
Cc1ccc(NC(=O)CSCC(=O)O)c(C)c1	11	-11	-6	1.1	1.1
CCC(=O)Nc1ccc(N2CCCCC2)c(C(=O)Nc2ccccc2C)c1	19	53*	21	0.8	0.5
CSc1nccc(Oc2cccc(C#N)c2)n1	6	.	.	.	.
CCc1ccccc1NC(=O)CSc1ccsc1[N+](=O)[O-]	14	.	.	.	.
CC(Sc1nnc(-c2cccs2)n1-c1ccccc1)C(=O)NCc1ccco1 (stereo not drawn)	8	71*	82*	0.2	0.3
CCn1c(SCC(=O)N2CCCc3ccccc32)nnc1-c1c[nH]c2ccccc12	5	76*	-12	1.1	0.2
NC(=O)c1cc2n(n1)C(C(F)(F)F)CC(c1ccco1)N2 (stereo not drawn)	10	-8	-17	1.2	1.1
Cc1cc(N2CCN(c3ccccc3)CC2)n2cc(-c3ccccc3)nc2n1	4	49	44	0.6	0.5
